By inhibition is commonly meant the drop in the measured response relative to a control, in per cent.

The source of these data is PubChem BioAssay.

The other results are listed elsewhere or left out. Unmarked numbers belong to inactive results. Active and inactive are the calls of the source.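 Rule for the calls, unless noted: active = drop in membrane potential signal beyond 5 SD of the control wells in both duplicate plates; inactive = the rest.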

Assay [1] is described as follows: nonspecific voltage dye response without TRPC6 – cell-based, parental HEK293, counter-screen for TRPC6 modulator project, confirmation (AID 488924;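 active = membrane potential signal moves up or down beyond 5 SD from buffer-only wells, on both duplicate plates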). Conditions: parental HEK293, membrane potential dye fluorescence; at 10 µM. A general note: The purpose of a counterscreen is to sort out artefacts and off-target activity.
Assay [2] can be described thus: membrane potential response modulators in host HEK293 cells – cell-based, second counter-screen, parental HEK293, membrane potential dye, counter-screen for TRPC6 modulator project, confirmation (AID 488926;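 active = membrane potential signal drops by more than 5 SD from the mean control signal, in both duplicate plates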;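 for inhibition: plate controls were acetylcholine ECmax control wells for no effect and buffer only wells for full effect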). Conditions: parental HEK293, membrane potential dye fluorescence, at 10 µM, after compound, maximal acetylcholine stimulation; hits give high values.
For assay [3], the system named is Transient receptor potential cation channel subfamily C member 4 (mouse). The assay can be described thus: off-target membrane potential effects via mouse TRPC4 – cell-based, HEK293 TRPC4/mu-opioid, membrane potential dye, selectivity assay for TRPC6 modulator project, confirmation (AID 488927;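 active = membrane potential signal moved up or down beyond 5 SD of buffer control wells, in both duplicate plates, actives on both sides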;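 for percent change from control (negative = decrease, positive = increase): plate controls were assay buffer wells for no effect and DAMGO maximal-effect wells for full effect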). The settings on record: membrane potential fluorescence, at 10 µM.
The subject of assay [4] is TRPC4 (transient receptor potential cation channel C4), mouse. The assay can be described thus: DAMGO-evoked mouse TRPC4 response blockade – cell-based, second screen, HEK293 TRPC4/mu-opioid, membrane potential dye, selectivity assay for TRPC6 modulator project, confirmation (AID 488928).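 Note: TRPC4 counter screen for TRPC6 hits run under conditions tuned for TRPC6 not TRPC4.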 Conditions: membrane potential dye fluorescence, at 10 µM, stimulated with maximal-effect DAMGO; hits give high values.

The target in assay [5] is Short transient receptor potential channel 6 (Mus musculus) (UniProt Q61143). The assay can be described thus: blockers of TRPC6 cation channel activity – HEK293 cells, membrane potential dye, duplicate, confirmation (AID 488960;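 active = fluorescence ratio falls more than 5 SD below the full-stimulation control mean, in both duplicate runs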;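 for inhibition: integrated fluorescence ratio of peak minus minimum over baseline after agonist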). Conditions: ACh-evoked depolarization, at 10 µM; hits give high values.
Assay [6] has the same target. The assay can be described thus: mouse TRPC6 channel activators, confirmation, HEK293 cells, membrane potential dye, duplicate (AID 488961;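 active = ratio signal rise beyond 5 SD above unstimulated control wells' mean, seen in both duplicate runs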). Conditions: HEK293-TRPC6 membrane potential dye fluorescence, FDSS, at 10 µM; hits give high values.
Assay [7] concerns the target Potassium voltage-gated channel subfamily KQT member 1 (Homo sapiens) (UniProt P51787). Put plainly: blockers of human KCNQ1 channel – cell-based, Tl flux, duplicate, confirmation (AID 588353;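 active = primary screen active, with duplicate mean exceeding buffer control mean plus 3 SD of buffer wells, cut at about 28% in these data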;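 note: 0% = buffer control ratio and 100% = XE991 inhibitor control ratio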). The settings on record: KCNQ1 cell line, FluxOR thallium flux fluorescence, at 10 µM, hits give high values.
Assay [8] can be described thus: nonspecific activity in CHO-K1 cells without KCNQ1 – parental CHO cells, Tl flux, counter-screen for KCNQ1 inhibitor project (AID 588366;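 active = mean of duplicate thallium-flux fluorescence ratios in parental host cells more than 5 SD below the buffer control mean, cut at about 0.38 in these data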;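 note: ratio is peak minus minimum fluorescence divided by baseline fluorescence; actives read low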). The settings on record: parental CHO-K1, FluxOR thallium flux fluorescence ratio; at 10 µM; hits give low values; zero means no signal rise above baseline.
For assay [9], the target named is Potassium voltage-gated channel subfamily KQT member 2 (Rattus norvegicus) (UniProt O88943). The assay can be described thus: block of rat KCNQ2 potassium channel – cell-based, selectivity assay for KCNQ1 inhibitor project (AID 651746;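 active = mean percent inhibition of the KCNQ2 thallium signal more than 5 SD above the buffer-only control wells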;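 note: KCNQ2 expressed in CHO cells; 0% = buffer control wells and 100% = XE-991 inhibitor control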). The settings on record: KCNQ2 cells, FluxOR thallium flux fluorescence, at 10 µM; hits give high values.
The target in assay [10] is Potassium voltage-gated channel subfamily E member 1 (Homo sapiens) + Potassium voltage-gated channel subfamily KQT member 1 (Homo sapiens) (UniProt P15382+P51787). The assay can be described thus: block of human IKs channel complex – CHO-K1 cells, thallium flux, FluxOR, selectivity assay for KCNQ1 inhibitor project (AID 652147;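 active = mean percent inhibition of duplicate wells above the buffer-only control mean plus 3 SD of those controls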;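 note: 0% = buffer only wells and 100% = XE-991 inhibitor control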). The settings on record: KCNQ1/KCNE1 cells, FluxOR thallium flux fluorescence, at 10 µM; hits give high values.
Chain of Potassium voltage-gated channel subfamily E member 1 (Homo sapiens) + Potassium voltage-gated channel subfamily KQT member 1 (Homo sapiens) (P51787 whole entry, looked up): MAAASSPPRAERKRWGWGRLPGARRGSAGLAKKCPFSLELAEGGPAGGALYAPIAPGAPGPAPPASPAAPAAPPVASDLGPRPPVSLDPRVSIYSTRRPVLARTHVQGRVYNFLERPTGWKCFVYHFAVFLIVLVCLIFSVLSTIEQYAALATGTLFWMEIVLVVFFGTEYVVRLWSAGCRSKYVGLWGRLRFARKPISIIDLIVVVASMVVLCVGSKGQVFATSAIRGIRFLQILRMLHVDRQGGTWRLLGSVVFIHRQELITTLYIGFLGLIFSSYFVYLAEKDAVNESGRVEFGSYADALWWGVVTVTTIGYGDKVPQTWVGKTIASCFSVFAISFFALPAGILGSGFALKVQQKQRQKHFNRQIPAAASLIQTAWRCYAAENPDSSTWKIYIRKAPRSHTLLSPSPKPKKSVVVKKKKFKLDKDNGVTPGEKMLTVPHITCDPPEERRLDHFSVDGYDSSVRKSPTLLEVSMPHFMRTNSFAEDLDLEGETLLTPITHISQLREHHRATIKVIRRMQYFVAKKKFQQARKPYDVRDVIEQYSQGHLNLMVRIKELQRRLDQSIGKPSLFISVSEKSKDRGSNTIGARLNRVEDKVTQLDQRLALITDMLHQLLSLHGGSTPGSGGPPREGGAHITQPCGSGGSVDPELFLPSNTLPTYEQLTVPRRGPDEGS

Chain of Short transient receptor potential channel 6 (Mus musculus) (Q61143 whole entry, looked up): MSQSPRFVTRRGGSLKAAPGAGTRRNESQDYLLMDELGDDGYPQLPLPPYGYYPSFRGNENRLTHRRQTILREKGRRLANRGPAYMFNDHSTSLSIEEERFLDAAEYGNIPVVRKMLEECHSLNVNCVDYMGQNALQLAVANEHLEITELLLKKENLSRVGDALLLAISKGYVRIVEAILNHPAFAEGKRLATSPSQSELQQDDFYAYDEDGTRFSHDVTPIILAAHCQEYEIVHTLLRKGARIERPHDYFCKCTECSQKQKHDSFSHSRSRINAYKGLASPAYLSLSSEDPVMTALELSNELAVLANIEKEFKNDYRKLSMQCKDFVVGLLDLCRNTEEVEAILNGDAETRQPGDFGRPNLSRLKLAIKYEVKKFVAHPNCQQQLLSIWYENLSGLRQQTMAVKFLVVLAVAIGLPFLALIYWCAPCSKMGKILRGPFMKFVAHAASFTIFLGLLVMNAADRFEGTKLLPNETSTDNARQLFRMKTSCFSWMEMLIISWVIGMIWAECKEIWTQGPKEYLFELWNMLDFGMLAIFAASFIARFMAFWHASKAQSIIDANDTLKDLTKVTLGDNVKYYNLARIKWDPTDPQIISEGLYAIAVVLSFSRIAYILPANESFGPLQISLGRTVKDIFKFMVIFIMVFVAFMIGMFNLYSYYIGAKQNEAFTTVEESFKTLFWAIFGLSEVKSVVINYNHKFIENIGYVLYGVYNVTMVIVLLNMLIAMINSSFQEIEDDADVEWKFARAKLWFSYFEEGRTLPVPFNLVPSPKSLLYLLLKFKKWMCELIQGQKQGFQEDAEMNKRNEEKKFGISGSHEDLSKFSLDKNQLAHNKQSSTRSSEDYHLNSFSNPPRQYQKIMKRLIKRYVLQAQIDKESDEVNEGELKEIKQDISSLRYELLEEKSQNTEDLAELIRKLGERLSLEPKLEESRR
Chain of Potassium voltage-gated channel subfamily KQT member 2 (Rattus norvegicus) (O88943 whole entry, looked up): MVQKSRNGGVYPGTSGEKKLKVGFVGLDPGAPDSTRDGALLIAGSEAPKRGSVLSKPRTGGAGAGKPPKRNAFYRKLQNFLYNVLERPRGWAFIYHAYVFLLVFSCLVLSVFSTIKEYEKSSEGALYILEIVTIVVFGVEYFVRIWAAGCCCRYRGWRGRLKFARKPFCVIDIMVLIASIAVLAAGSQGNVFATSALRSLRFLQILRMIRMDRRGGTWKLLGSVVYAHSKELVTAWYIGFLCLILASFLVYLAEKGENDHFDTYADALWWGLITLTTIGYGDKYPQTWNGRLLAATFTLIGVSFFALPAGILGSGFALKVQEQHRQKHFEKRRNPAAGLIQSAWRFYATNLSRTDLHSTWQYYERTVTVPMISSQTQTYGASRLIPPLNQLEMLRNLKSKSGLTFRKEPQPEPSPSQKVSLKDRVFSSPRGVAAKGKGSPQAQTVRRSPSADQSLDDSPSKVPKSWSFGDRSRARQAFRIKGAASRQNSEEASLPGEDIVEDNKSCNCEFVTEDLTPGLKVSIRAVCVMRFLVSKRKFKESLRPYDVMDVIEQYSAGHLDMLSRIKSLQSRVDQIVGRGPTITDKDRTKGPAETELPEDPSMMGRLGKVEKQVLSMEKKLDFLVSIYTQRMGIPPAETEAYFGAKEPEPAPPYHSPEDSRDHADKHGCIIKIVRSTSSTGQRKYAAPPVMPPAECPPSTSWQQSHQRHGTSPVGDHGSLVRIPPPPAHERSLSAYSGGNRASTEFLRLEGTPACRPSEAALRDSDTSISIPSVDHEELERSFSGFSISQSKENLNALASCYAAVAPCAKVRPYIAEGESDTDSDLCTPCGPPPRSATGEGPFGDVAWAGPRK
Chain of Potassium voltage-gated channel subfamily KQT member 1 (Homo sapiens) (P51787 whole entry, looked up): as the sequence (P51787 whole entry, looked up) above

For the compound `CC(=O)c1cc(NC(=O)c2ccccc2)c(=O)oc1/C=C/N(C)C`, the membrane potential signal change in [1] is 868% (active). For the same compound, the results for the inhibition in assay [2] and in [4] were 196% (active) and 35.5% (active), respectively. In assay [3], the percent change from control (negative = decrease, positive = increase) is 43% (active). Also, the result in assay [5] and in [6] was inactive.

As to `O=[N+]([O-])c1ccccc1Nc1ccc(O)cc1`, the membrane potential signal change in assay [1] is -186% (active). For the same compound, the result in assay [2], in assay [5] and in assay [6] was inactive. The percent change from control (negative = decrease, positive = increase) in [3] was -32% (active). For the same compound, the inhibition in [4] is 61.5% (active).

As for `CCC(C)NCCOCCOc1ccc(Br)cc1C` (stereo not drawn), the membrane potential signal change in assay [1] was 94% (active). The outcome in [2], in [4] and in assay [5] was inactive. In assay [3], the percent change from control (negative = decrease, positive = increase) was 21% (active).

`CCOc1nc(NCCN2CCOCC2)nc(Nc2ccc(C)cc2)n1`: the membrane potential signal change in assay [1] was 98% (active). Besides, the result in assay [2], in assay [4] and in [5] was inactive. In addition, the percent change from control (negative = decrease, positive = increase) in assay [3] is 15% (active).

Take `CCC(C)(C)NC(=O)CN(C(=O)CCC(=O)Nc1nccs1)c1ccc2c(c1)OCO2`: the outcome in assay [1], in [2], in [3], in [4], in [5] and in [6] was inactive.

Consider `COc1ccc(Br)cc1/C=N/n1c(C)nnc1C`, for which the outcome in [1], in assay [2], in assay [4] and in assay [5] was inactive. In addition, the percent change from control (negative = decrease, positive = increase) in assay [3] was 10% (active).

In the case of `CSCCC(NC(=O)c1ccc(=O)n(C)n1)c1nc2ccccc2[nH]1` (stereo not drawn), the outcome in assay [1], in assay [2], in assay [3], in [4], in [5] and in assay [6] was inactive.

Consider `COc1ccc(C(=O)C2CCCN(Cc3cccn3-c3ccccn3)C2)c(C)c1` (stereo not drawn), for which the result in assay [1] and in assay [6] was inactive. Further, the inhibition in assay [2] is 140% (active); in assay [4], 99% (active); in assay [5], 107% (active); in assay [7], 41.5% (active); in assay [9], 89% (active); in assay [10] it was 39.5% (active). Further, the percent change from control (negative = decrease, positive = increase) in assay [3] is -17.5% (active). The fluorescence ratio (Tl flux) in [8] was 0.496.

With `O=C1c2ccccc2C(=O)c2c1cccc2N1CCN(CCO)CC1`, the membrane potential signal change in [1] was -367% (active). Further, the inhibition is 64% (active) in [2], 60% (active) in assay [4] and 78.5% (active) in assay [5]. The percent change from control (negative = decrease, positive = increase) in assay [3] was -80.5% (active). For the same compound, the result in assay [6] was inactive.

In the case of `CCCC(=O)Nc1ccc(C(=O)NCCCn2ccnc2)cc1`, the result in assay [1], in [2], in assay [3], in assay [4], in assay [5] and in [6] was inactive.

On to `Cc1ccc2c(c1)C1CN(C)CCC1N2C(=S)Nc1ccc(Cl)cc1Cl` (stereo not drawn), for which the result in assay [1], in assay [2], in assay [5] and in [6] was inactive. Further, the percent change from control (negative = decrease, positive = increase) in [3] is -10% (active). For the same compound, in assay [4], the inhibition is 49.5% (active).

As to `O=C(Nc1cccc(Cl)c1)Nc1ccccc1NS(=O)(=O)c1cccs1`, the outcome in assay [1], in assay [2], in assay [5] and in assay [6] was inactive. Also, the percent change from control (negative = decrease, positive = increase) in assay [3] is -12.5% (active). Moreover, the inhibition was 36.5% (active) in assay [4], 122% (active) in assay [7], 78.7% (active) in assay [9] and 109% (active) in assay [10]. For the same compound, in [8], the fluorescence ratio (Tl flux) is 0.346 (active).

Consider `O=C(O)c1ccc(NC(=O)c2ccc(COc3ccc(Cl)cc3)o2)cc1`, for which the outcome in assay [1], in [2], in assay [3], in assay [4], in assay [5] and in assay [6] was inactive.
